Source: the supplement of paper PMC8728848
Shown is part of a subset that was picked to be rich in the strongest signals.

How the values were obtained:
Test in all cases: glycan array binding signal (z-score within array); higher = stronger binding
Conditions in all cases: glycan notation: IUPAC condensed, linker removed
GalNAc(b1-4)GlcNAc = target: GalNAc(b1-4)GlcNAc
In short: (§1)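 From the Consortium for Functional Glycomics database, 3228 arrays were curated, keeping only those whose protein sequence was available. Binding is given as a within-array Z-score averaged across arrays sharing a protein sequence and across linkers. Negative Z-scores can be read as non-binding.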

[1] = target: GlcNAc(a1-4)Gal(b1-4)GlcNAc(b1-3)Gal(b1-4)Glc
In short: as §1

[2] = target: GlcNAc(a1-4)Gal(b1-4)GlcNAc(b1-3)Gal(b1-4)GlcNAc(b1-3)Gal(b1-4)GlcNAc
In short: as §1

[3] = target: GlcNAc(b1-2)Man(a1-3)[GlcNAc(b1-2)Man(a1-6)]Man(b1-4)GlcNAc(b1-4)GlcNAc
In short: as §1

[4] = target: GlcNAc(b1-2)[GlcNAc(b1-6)]Man(a1-6)[GlcNAc(b1-4)][GlcNAc(b1-2)Man(a1-3)]Man(b1-4)GlcNAc(b1-4)GlcNAc
In short: as §1

[5] = target: GlcNAc(b1-3)Gal(b1-4)GlcNAc
In short: as §1

[6] = target: GlcNAc(b1-3)Gal(b1-4)GlcNAc(b1-3)Gal(b1-4)GlcNAc(b1-3)Gal(b1-4)GlcNAc(b1-2)[GlcNAc(b1-3)Gal(b1-4)GlcNAc(b1-3)Gal(b1-4)GlcNAc(b1-3)Gal(b1-4)GlcNAc(b1-6)]Man(a1-6)[GlcNAc(b1-3)Gal(b1-4)GlcNAc(b1-3)Gal(b1-4)GlcNAc(b1-3)Gal(b1-4)GlcNAc(b1-2)Man(a1-3)]Man(b1-4)GlcNAc(b1-4)[Fuc(a1-6)]GlcNAc
In short: as §1

GlcNAc(b1-6)GalNAc = target: GlcNAc(b1-6)GalNAc
In short: as §1

[7] = target: Kdn(a2-3)Gal(b1-4)[Fuc(a1-3)]GlcNAc
In short: as §1

[8] = target: Neu5Ac(a2-3)Gal(b1-3)GalNAc
In short: as §1

[9] = target: Neu5Ac(a2-3)Gal(b1-3)GlcNAc(b1-2)Man(a1-3)[GlcNAc(b1-4)][Neu5Ac(a2-3)Gal(b1-3)GlcNAc(b1-2)Man(a1-6)]Man(b1-4)GlcNAc(b1-4)GlcNAc
In short: as §1

[10] = target: Neu5Ac(a2-3)Gal(b1-3)GlcNAc(b1-3)Gal(b1-4)GlcNAc
In short: as §1

[11] = target: Neu5Ac(a2-3)Gal(b1-3)[Fuc(a1-4)]GlcNAc(b1-3)Gal(b1-3)[Fuc(a1-4)]GlcNAc
In short: as §1

[12] = target: Neu5Ac(a2-3)Gal(b1-4)GlcNAc(b1-2)Man
In short: as §1

[13] = target: Neu5Ac(a2-3)Gal(b1-4)GlcNAc(b1-2)Man(a1-3)[Neu5Ac(a2-6)Gal(b1-4)GlcNAc(b1-2)Man(a1-6)]Man(b1-4)GlcNAc(b1-4)GlcNAc
In short: as §1

[14] = target: Neu5Ac(a2-3)Gal(b1-4)GlcNAc(b1-3)Gal(b1-4)GlcNAc(b1-3)Gal(b1-4)GlcNAc
In short: as §1

[15] = target: Neu5Ac(a2-3)Gal(b1-4)[Fuc(a1-3)]GlcNAc(b1-3)Gal(b1-4)GlcNAc
In short: as §1

[16] = target: Neu5Ac(a2-3)Gal(b1-4)[Fuc(a1-3)]GlcNAc(b1-3)Gal(b1-4)[Fuc(a1-3)]GlcNAc(b1-3)Gal(b1-4)[Fuc(a1-3)]GlcNAc
In short: as §1

[17] = target: Neu5Ac(a2-3)[GalNAc(b1-4)]Gal(b1-4)GlcNAc(b1-3)GalNAc
In short: as §1

[18] = target: Neu5Ac(a2-6)Gal(b1-4)GlcNAc(b1-2)Man(a1-3)[Neu5Ac(a2-6)Gal(b1-4)GlcNAc(b1-2)Man(a1-6)]Man(b1-4)GlcNAc(b1-4)GlcNAc
In short: as §1

[19] = target: Neu5Ac(a2-6)Gal(b1-4)GlcNAc(b1-2)Man(a1-6)[GlcNAc(b1-2)Man(a1-3)]Man(b1-4)GlcNAc(b1-4)GlcNAc
In short: as §1

[20] = target: Neu5Ac(a2-6)Gal(b1-4)GlcNAc(b1-3)Gal(b1-4)GlcNAc(b1-3)Gal(b1-4)GlcNAc(b1-2)Man(a1-3)[Neu5Ac(a2-6)Gal(b1-4)GlcNAc(b1-3)Gal(b1-4)GlcNAc(b1-3)Gal(b1-4)GlcNAc(b1-2)Man(a1-6)]GalNAc
In short: as §1

[21] = target: Neu5Ac(a2-6)Gal(b1-4)GlcNAc(b1-6)[Gal(b1-3)]GalNAc
In short: as §1

[22] = target: Neu5Ac(a2-8)Neu5Ac(a2-3)Gal(b1-3)GalNAc(b1-4)[Neu5Ac(a2-8)Neu5Ac(a2-3)]Gal(b1-4)Glc
In short: as §1

[23] = target: Neu5Ac(a2-8)Neu5Ac(a2-3)[Gal(b1-3)GalNAc(b1-4)]Gal(b1-4)Glc
In short: as §1

Neu5Ac(b2-6)GalNAc = target: Neu5Ac(b2-6)GalNAc
In short: as §1

[24] = target: Neu5Gc(a2-8)Neu5Gc(a2-6)Gal(b1-4)GlcNAc
In short: as §1

B1: FimD (Bordetella pertussis) (protein)
chain: MPARVISFCGAALAVWAGLAVQPAMAVDPPVDCGRALGLHFWSSASLISDQTPDGTLIGKPVVGRSLLSKSCKVPDDIKEDLSDNHDGEPVDIVLELGSNYKIRPQSYGHPGIVVDLPFGSTEETGIAIYIDFGSSPMQKVGERQWLYPQKGEVLFDVLTINGDNAEVRYQAIKVGPLKRPRKLVLSQFPNLFTYKWVFMRGTSQERVLAQGTIDTDVATSTIDLKTCRYTSQTVSLPIIQRSALTGVGTTLGMTDFQMPFWCYGWPKVSVYMSATKTQTGVDGVALPATGQAAGMASGVGVQLINGKTQQPVKLGLQGKIALPEAQQTESATFSLPMKAQYYQTSTSTSAGKLSVTYAVTLNYD
For B1, the “glycan array binding signal (z-score)” value (GalNAc(b1-4)GlcNAc) was 1.38, the “glycan array binding signal (z-score)” value [1] was 1.99 and the “glycan array binding signal (z-score)” value [2] was -0.238. For the same binder, the “glycan array binding signal (z-score)” value [3] was 0.004, the “glycan array binding signal (z-score)” value [4] was -0.119 and the “glycan array binding signal (z-score)” value [5] was -0.296. For the same binder, the “glycan array binding signal (z-score)” value [6] was 1.29, the “glycan array binding signal (z-score)” value (GlcNAc(b1-6)GalNAc) was -0.117 and the “glycan array binding signal (z-score)” value [7] was -0.279. For the same binder, the “glycan array binding signal (z-score)” value [8] was 0.041, the “glycan array binding signal (z-score)” value [9] was -0.459 and the “glycan array binding signal (z-score)” value [10] was -0.268. The “glycan array binding signal (z-score)” value [11] was -0.191, the “glycan array binding signal (z-score)” value [12] was 1.16 and the “glycan array binding signal (z-score)” value [13] was -0.107. For the same binder, the “glycan array binding signal (z-score)” value [14] was 0.504, the “glycan array binding signal (z-score)” value [15] was 0.96 and the “glycan array binding signal (z-score)” value [16] was -0.135. For the same binder, the “glycan array binding signal (z-score)” value [17] was 0.943, the “glycan array binding signal (z-score)” value [18] was 0.115 and the “glycan array binding signal (z-score)” value [19] was -0.065. For the same binder, the “glycan array binding signal (z-score)” value [20] was 1.34, the “glycan array binding signal (z-score)” value [21] was -0.022 and the “glycan array binding signal (z-score)” value [22] was 1.36. For the same binder, the “glycan array binding signal (z-score)” value [23] was -0.095, the “glycan array binding signal (z-score)” value (Neu5Ac(b2-6)GalNAc) was -0.348 and the “glycan array binding signal (z-score)” value [24] was -0.611.
